The source made the active and inactive calls.
test system: Neuregulin-1 EGF-like domain; assay: binders of neuregulin-1 EGF-like domain, primary screen, biochemical, small-molecule microarray, 635 nm fluorescence (AID 1081); conditions: small-molecule microarray binding, higher = more signal;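 further: binding of the protein to compounds printed on small-molecule microarray slides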

**Q.** With `C[C@@H](c1ccccc1)N1C(=O)[C@H]2[C@H]3[C@H](O)C=CC(=O)[C@@H]3CC[C@H]2C1=O` as the molecule, how does the composite z-score read?
**A.** The composite z-score was 0.609.

**Q.** With `CCCC[C@H]1OB(O)C[C@H]2C1=C(C)C[C@H]1C(=O)N(C)C(=O)[C@H]12` as the molecule, how does the composite z-score read?
**A.** Its composite z-score is 0.938.

**Q.** With `CCCCc1nc2c(c3c1C[C@H](C)OC3)CN(CCC(C)C)CC2` as the molecule, how does the composite z-score read?
**A.** Its composite z-score is 1.17.

**Q.** For `C/C=C\[C@@H](NCc1ccccc1Br)[C@@H](O)Cc1ccccc1`, which composite z-score is on record?
**A.** The composite z-score was -0.537.

**Q.** For `CC(=O)C[C@H](O)[C@@H](NC(=O)OC(C)(C)C)C(C)C`, which composite z-score is on record?
**A.** The composite z-score was -0.996.

**Q.** With `CC(C)=CCCC(C)=CCON=C1C[C@@H](O)[C@@H](O)[C@@H]2[C@@H]3C(=O)N(C[C@@H]4CCCO4)C(=O)[C@@H]3CC[C@@H]12` as the molecule, how does the composite z-score read?
**A.** Its composite z-score is 1.08.

**Q.** With `CCOC(=O)NN=C1C[C@@H](O)[C@@H](O)[C@@H]2[C@@H]3C(=O)N(C(C)(C)C)C(=O)[C@@H]3CC[C@@H]12` as the molecule, how does the composite z-score read?
**A.** The composite z-score was -1.83.

**Q.** For `COCCCNC(=O)[C@]1(Cc2ccccc2)N=C(c2ccc(OCCCO)cc2)O[C@@H]1c1ccccc1`, which composite z-score is on record?
**A.** Its composite z-score is 1.04.

**Q.** With `CC(C)=NOCc1ccc(-c2cc(-c3ccccc3)no2)cc1` as the molecule, how does the composite z-score read?
**A.** The composite z-score was 0.123.

**Q.** With `COCCCNC(=O)[C@@]1(Sc2ccc(C)cc2)CC(=O)N(Cc2ccccc2)[C@@H]1c1ccc(CO)cc1I` as the molecule, how does the composite z-score read?
**A.** The composite z-score was -0.118.

**Q.** For `COc1ccc(-c2ccc3c(n2)CCCN3CC(O)CN2CCCc3nc(C)c(C)cc32)cc1` (stereo not given), which composite z-score is on record?
**A.** The composite z-score was 0.732.

**Q.** With `CC(=O)OC[C@H]1O[C@H](CC=NOC[C@@H](C)[C@H](OCc2ccccc2)C(C)C)C=C[C@@H]1OC(C)=O` as the molecule, how does the composite z-score read?
**A.** Its composite z-score is -0.712.

**Q.** For `CC(CCC(=O)OC[C@H]1O[C@H](C#Cc2ccccc2)C=C[C@@H]1Oc1ccc(C)cc1)=NO[C@@H](C)c1cn([C@H](CO)Cc2ccccc2)nn1`, which composite z-score is on record?
**A.** Its composite z-score is 0.0865.

**Q.** Which composite z-score does the source give for `COc1ccc([Si](C)(C)[C@H]2[C@H](CCO)O[C@@]3(C(=O)N(Cc4cccc(NC(=O)[C@H](C)O)c4)c4ccccc43)[C@@H]2C)cc1` here?
**A.** Its composite z-score is 1.22.

test system: not listed separately; assay: FRG1 promoter luciferase signal modulators, primary screen, FRG1 inhibition for FSHD, cell-based, C2C12 myotubes, firefly/Renilla luciferase, luminescence (AID 1084); conditions: higher = more signal, called active from +8 up or from −8 down

**Q.** With `CC(C)CON=C1[C@H]2CCn3c(=O)n(-c4ccccc4)c(=O)n3[C@H]2[C@H](O)[C@@H]2O[C@H]12` as the molecule, how does the z-score read?
**A.** The z-score was -0.217 (inactive).

**Q.** Which z-score does the source give for `O=C1C[C@@H](O)[C@@H](O)[C@@H]2[C@@H]3C(=O)N(c4cccc(Oc5ccccc5)c4)C(=O)[C@@H]3CC[C@@H]12` here?
**A.** Its z-score is -0.211 (inactive).

**Q.** Which z-score does the source give for `CO[C@H]([C@@H](C)[C@H](OC)c1ccccc1)[C@H](C)[C@@H](OC)[C@H](C)C(C)=O` here?
**A.** Its z-score is 0.425 (inactive).

**Q.** With `Cc1ccc(S[C@]2(C(=O)NCC(F)(F)F)CC(=O)N(Cc3ccccc3Cl)[C@@H]2c2ccc(CO)cc2I)cc1` as the molecule, how does the z-score read?
**A.** Its z-score is -1.13 (inactive).

**Q.** Which z-score does the source give for `O=C1O[C@@H](c2ccccc2)[C@@H](c2ccccc2)N2[C@@H](c3ccc(O)cc3)[C@]3(C(=O)Nc4ccccc43)[C@@H](C(=O)O)[C@H]12` here?
**A.** The z-score was -1.09 (inactive).

**Q.** For `COCCNC(=O)OCC1CCCC2(CC(OC(=O)NCCc3ccc(F)cc3)CC(CCC(=O)N[C@@H](C)C(=O)OC)O2)O1` (stereo not given in full), which z-score is on record?
**A.** The z-score was -0.0861 (inactive).

**Q.** Which z-score does the source give for `CCCNC(=O)[C@@H]1c2ccccc2C(=O)N(c2ccc(C)cn2)[C@H]1c1ccc(CO)cc1` here?
**A.** Its z-score is 0.213 (inactive).

**Q.** For `CCOC(=O)[C@H](CC(C)C)NC(=O)CCC1CC(OC(=O)NCCc2ccc(F)cc2)CC2(CCCC(COC(=O)NCc3ccccc3)O2)O1` (stereo not given in full), which z-score is on record?
**A.** The z-score was 2.94 (inactive).

**Q.** With `CCOC(=O)CCN1C(=O)[C@H]2[C@H]3[C@H](O)[C@H](O)CC(=O)[C@H]3CC[C@H]2C1=O` as the molecule, how does the z-score read?
**A.** The z-score was 0.639 (inactive).

**Q.** Which z-score does the source give for `C=CCC(OC(C)=O)[C@@H]1[C@@H](N(Cc2cc3ccccc3o2)C(=O)Cc2ccc(F)cc2)c2cc(OCCCO)ccc2N1C(=O)Cc1ccc(OC)cc1` (stereo not given in full) here?
**A.** Its z-score is -2.16 (inactive).

**Q.** With `CCOC(=O)NN=C1C[C@@H](O)[C@@H](O)[C@@H]2[C@@H]3C(=O)N(C[C@@H]4CCCO4)C(=O)[C@@H]3CC[C@@H]12` as the molecule, how does the z-score read?
**A.** The z-score was 0.52 (inactive).

**Q.** Which z-score does the source give for `COc1ccc(-c2nc3c(c4c2C[C@H](C)OC4)CN(CCC(C)C)CC3)cc1` here?
**A.** The z-score was -0.145 (inactive).

**Q.** For `CO[C@@H]1COC(=O)[C@@H]2CCCN2C(=O)[C@@H](C)COC(=O)[C@H](COCc2ccccc2)NC(=O)CC=C[C@H]1C`, which z-score is on record?
**A.** Its z-score is -0.0485 (inactive).

**Q.** With `CCN1C(=O)[C@H]2[C@H]3[C@H](O)[C@H](O)CC(=NOC(C)CN4CCCCc5nc(C)c(C)cc54)[C@@H]3CC[C@H]2C1=O` (stereo not given in full) as the molecule, how does the z-score read?
**A.** The z-score was 0.682 (inactive).

**Q.** For `CCc1cc2c(nc1CC)CCN(CCC(C)=NO[C@@H](C)c1cc(-c3c(C)cc(C)cc3C)no1)C2`, which z-score is on record?
**A.** Its z-score is -1.01 (inactive).

**Q.** With `CO[C@H]1O[C@H](CO)[C@@H](OC(=O)Nc2ccc3c(c2)OCO3)[C@H](OC(=O)Nc2ccccc2-c2ccccc2)[C@@H]1OC(=O)Nc1ccccc1-c1ccccc1` as the molecule, how does the z-score read?
**A.** The z-score was 1.36 (inactive).

— PubChem BioAssay
